Results as given in PubChem BioAssay.
The list shows a part of the results. Unmarked numbers belong to inactive results. Calls of active or inactive are those of the source.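 How the source made its calls: active means mean activation over triplicate wells above the hit cutoff derived from the earlier primary screen (cut at about 11% in these data); inactive means the rest.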

What follows are compounds tested on DAF-12 nuclear receptor (Heterodera glycines), GAL4-LBD fusion (assay: H. glycines DAF-12 receptor agonists, confirmation, cell-based, luminescence, HEK293, GAL4-LBD fusion (AID 743050;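 further: 0% = DMSO low control and 100% = 2 mM sodium butyrate high control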)). Details: HEK293 GAL4-hgDAF12 luciferase reporter, agonist mode; at 6.8 µM; active compounds read high; percent of butyrate response.

Row | SMILES | activation
1 | Cc1ccc(NC(=O)c2ccco2)cc1 | 11.2% (active)
2 | COc1cccc(/C=C/C(=O)Nc2ccc3c(c2)OCCO3)c1 | 12.4% (active)
3 | O=C(NCCc1ccc(F)cc1)c1ccc2nccnc2c1 | 17% (active)
4 | S=C(c1ccc(-c2ccccc2)o1)N1CCCCC1 | 16.1% (active)
5 | O=C(Nc1ccc(Cl)c(Cl)c1)c1ccccc1NC(=O)C1CC=CCC1C(=O)O (centres undefined) | 10.2%
6 | COc1ccc(C(=O)O/N=C(\N)c2ccccn2)cc1[N+](=O)[O-] | 15% (active)
7 | O=C(NCCOc1ccccc1)c1ccccc1 | 13.3% (active)
8 | CC1C/C(=N/NC(=O)c2cccs2)CC(C)(C)C1 (centres undefined) | 4.24%
9 | Oc1cccc2cc(-c3ccncc3)cnc12 | 5.92%
10 | CC(C)c1cc(C(N)=O)c(NC(=O)c2cccc(COc3ccc(Br)cc3)c2)s1 | 14% (active)
11 | COc1ccc(-c2cn3ccsc3n2)cc1 | 16.3% (active)
12 | O=C(NC1CCCC1)c1cc(-c2ccccc2)on1 | 37.1% (active)
13 | Clc1ccc2nc(CSc3ccccc3)cn2c1 | 13.2% (active)
14 | O=C(NNC(=O)c1ccc(Cl)cc1Cl)c1cccs1 | 9.02%
15 | O=C(CSC(=S)N1CCCCC1)c1c(F)cccc1F | 13.4% (active)
16 | O=C(Nc1ccc(C2CC2(Cl)Cl)cc1)c1cccc([N+](=O)[O-])c1 (centres undefined) | 15.2% (active)
17 | O=C(NC1CCC1)c1ccc(C#CC2CC2)cn1 | 13.4% (active)
18 | Cn1c(-c2ccc(C(=O)c3ccccc3)s2)nc2ccccc21 | 17.6% (active)
19 | CC(C)C(=O)Nc1cccc(C(=O)Nc2ccc3c(c2)OCO3)c1 | 14.1% (active)
